Screening data deposited in PubChem BioAssay by National Center for Advancing Translational Sciences (NCATS).
The full list was thinned out, with hits kept by preference.
CHX counter – affects cycloheximide protein synthesis inhibition readout, counter-screen. hit rate 12% among 300,000. AID 2314. max response, %. cell reporter, cycloheximide protein synthesis inhibition counterscreen; in the data active means max response mostly above about 13%, no sharp cut-off; inactive means mostly below about 14%; further: read at 38.3 µM for the half of the compounds with a filed dose; 0% is about no effect
LmPK inhibitor – inhibitors of Leishmania mexicana pyruvate kinase | purified LmPK, Kinase-Glo ATP luminescence, 1 h | Q27686 | hit rate 0.37% among 290,000 | Potency, µM (doses to about 57.5 µM), inactives show at the highest dose activity change, negative = inhibition, hits mostly inhibitors; further: potency means the concentration at half of the fitted maximal effect; on the % scale 0 is the no-effect control and ±100 the full control effect
Target sequence (Q27686 whole entry, looked up): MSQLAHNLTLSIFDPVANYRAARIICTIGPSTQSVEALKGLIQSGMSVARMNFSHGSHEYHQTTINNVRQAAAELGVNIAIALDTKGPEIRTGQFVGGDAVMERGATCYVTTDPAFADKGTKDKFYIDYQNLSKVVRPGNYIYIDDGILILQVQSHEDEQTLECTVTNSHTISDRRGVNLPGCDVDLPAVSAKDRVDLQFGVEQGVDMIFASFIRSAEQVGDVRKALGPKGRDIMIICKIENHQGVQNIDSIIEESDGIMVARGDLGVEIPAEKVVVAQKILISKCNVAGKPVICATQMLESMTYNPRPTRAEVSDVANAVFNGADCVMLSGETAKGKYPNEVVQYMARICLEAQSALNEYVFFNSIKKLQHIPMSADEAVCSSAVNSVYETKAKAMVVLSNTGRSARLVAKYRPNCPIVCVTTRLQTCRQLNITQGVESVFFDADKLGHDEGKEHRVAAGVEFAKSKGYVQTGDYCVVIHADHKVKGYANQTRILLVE
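Kinase-Glo luminescence read after 1 h RT reaction of 0.1 nM LmPK with 0.5 mM PEP and 0.1 mM ADP. Activity scaled between uninhibited and enzyme-free controls.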
TbPYK inhibitor – T. brucei pyruvate kinase inhibition; TbPYK enzyme, Kinase-Glo Plus ATP luminescence, 45 min; Potency, µM (titrated, usually from 76.8 µM), without a hit: top-dose activity, negative = inhibition, hits mostly inhibitors; hit rate 0.12% among 410,000; further: potency means the concentration at half of the fitted maximal effect; on the % scale 0 is the no-effect control and ±100 the full control effect; nearly all actives have a fitted effect of over 50% in size
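TbPYK + substrate in 50 mM TEA pH 7.2, 100 mM KCl, 10 mM MgCl2, 0.05% BSA, 0.01% Tween-20; cpd pinned; ADP 130 uM final; 45 min RT; Kinase-Glo Plus 10 min; luminescence endpoint.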
Shiga toxin inh – inhibitors of Shiga toxin in Vero cells | Vero cells, Shiga toxin protein synthesis inhibition reporter | inhibition, % at 38.7 µM | hit rate 9.2% among 290,000; in the data active means inhibition mostly above about 28%, no sharp cut-off; inactive means mostly below about 43%; further: 0% is about no effect
Giardia FBPA inh – inhibitors of Giardia lamblia fructose-1,6-bisphosphate aldolase; A8B2U2; purified Giardia FBPA; Potency, µM (titrated, usually from 59.6 µM), without a hit: top-dose activity, negative = inhibition, actives largely listed as inhibitors; hit rate 0.71% among 290,000; further: potency means the concentration at half of the fitted maximal effect; on the % scale 0 is the no-effect control and ±100 the full control effect; nearly all actives have a fitted effect of over 55% in size
Target sequence (A8B2U2 whole entry, looked up): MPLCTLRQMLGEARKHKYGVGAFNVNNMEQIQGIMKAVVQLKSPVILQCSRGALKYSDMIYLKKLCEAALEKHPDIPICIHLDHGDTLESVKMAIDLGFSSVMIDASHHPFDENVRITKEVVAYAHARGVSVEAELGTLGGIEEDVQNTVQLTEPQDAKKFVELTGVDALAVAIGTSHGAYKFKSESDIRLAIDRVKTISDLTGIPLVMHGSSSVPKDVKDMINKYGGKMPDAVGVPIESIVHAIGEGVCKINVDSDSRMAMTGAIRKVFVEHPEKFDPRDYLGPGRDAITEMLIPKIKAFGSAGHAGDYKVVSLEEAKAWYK
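40 nM FBPA preincubated 10 min at RT with compound (up to 57.5 uM final), then substrate plus GAPDH/TPI/NAD/arsenate coupling and diaphorase/resazurin added. Fluorescence read after 20 min at RT, 525/598 nm.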
RE007 growth inh – less growth of the S. pombe RE007 Vpr strain; Potency, µM (doses to about 92.2 µM), for the others: at the highest dose activity change, negative = less growth, hits mostly inhibitors; AID 651644; hit rate 0.21% among 360,000; S. pombe RE007 Vpr strain, BacTiter-Glo ATP luminescence, 24 h; active means well fitted falling curve with a large enough effect; inconclusive means small, poorly fitted or top-dose-only effect; inactive means no such curve, though single readings can be large or run the other way; further: potency means the concentration at half of the fitted maximal effect; on the % scale 0 is the no-effect control and ±100 the full control effect; nearly all actives have a fitted effect of over 50% in size
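Fission yeast strain RE007, carrying one chromosomally integrated HIV-1 vpr copy, was seeded at OD 0.01 in PMG+AL medium with 23 nL pinned compound. After 24 h at 30 °C and 99% humidity, viability was read by BacTiter-Glo luminescence.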
Active calls of the source: *; [ ] = dose if it differs, or a comment. Unless noted, the call rests on the fitted dose curve; in most records, active means well fitted curve in the direction sought with a large enough effect; inconclusive means small, poorly fitted or top-dose-only effect, or another doubt; inactive means no such curve, though single readings can be large; an effect the other way counts as inactive or inconclusive.

What do the screens show for `Cc1cccc(NC(=O)Nc2ccc(Br)cc2)n1`?
CHX counter: 28.7*; LmPK inhibitor: 3.5%; TbPYK inhibitor: 1.3%; Shiga toxin inh: 59.3*; Giardia FBPA inh: 4.6%; RE007 growth inh: -11.3%

Results for Cc1ccc(-c2noc(-c3ccccc3F)n2)cc1 ?
CHX counter: 27.2*; LmPK inhibitor: inconclusive; TbPYK inhibitor: -14.5%; Shiga toxin inh: 108.5*; Giardia FBPA inh: -2.9%; RE007 growth inh: 4.1%

Results for CN(C(=O)c1ccc(OC2CCN(Cc3ccccn3)CC2)cc1)C1CCCCC1 ?
CHX counter: 21.0*; LmPK inhibitor: -10.2%; TbPYK inhibitor: 5.9%; Shiga toxin inh: 22.4; RE007 growth inh: -7.2%

How did CCOc1cc(/C=C2/N=C(c3ccc4c(c3)OCO4)OC2=O)ccc1OC(C)=O do in these assays?
TbPYK inhibitor: -1.1%; RE007 growth inh: -2.5%

How did Cc1ccc(/C=N/NC(=O)c2ccoc2C)s1 do in these assays?
CHX counter: 70.0*; LmPK inhibitor: 14.1µM*; TbPYK inhibitor: -13.0%; Shiga toxin inh: active; Giardia FBPA inh: -1.4%; RE007 growth inh: -17.5%

Results for O=C(O)CNC(=O)/C=C/c1c(Cl)cccc1Cl ?
CHX counter: 9.9; LmPK inhibitor: -8.2%; TbPYK inhibitor: 0.4%; Shiga toxin inh: 22.4; Giardia FBPA inh: 4.2%; RE007 growth inh: 2.2%

Results for Cn1c(SCC(=O)c2ccc3c(c2)OCO3)nnc1-c1ccccn1 ?
CHX counter: 24.5; LmPK inhibitor: -6.3%; TbPYK inhibitor: -9.9%; Shiga toxin inh: 19.4; Giardia FBPA inh: -11.2%; RE007 growth inh: -0.4%

How did COc1ccc(-c2cc(-c3ccc(OC)cc3)[nH]n2)cc1 do in these assays?
CHX counter: 34.7*; LmPK inhibitor: 15.5%; TbPYK inhibitor: 0.9%; Shiga toxin inh: 39.8; Giardia FBPA inh: -6.6%; RE007 growth inh: -23.6%

How did Cc1cnc(CN(C)C(=O)c2ccc3oc(Cc4ccccc4)nc3c2)[nH]1 do in these assays?
CHX counter: 12.6; LmPK inhibitor: 0.1%; TbPYK inhibitor: -4.5%; Shiga toxin inh: -3.3; RE007 growth inh: 2.5%

Results for COc1ccc(NC(=O)c2cn3c4c(ccc(Cl)c4c2=O)OC(C)C3)cc1OC (configuration not stated) ?
TbPYK inhibitor: 0.3%

How did Cc1cccnc1NC(=O)CNC(=O)c1sc2ccccc2c1Cl do in these assays?
TbPYK inhibitor: -12.5%; RE007 growth inh: -2.3%

What do the screens show for `NC(=O)C1CCN(C(=O)CCSc2ccc(Cl)cc2)CC1`?
CHX counter: 24.8; LmPK inhibitor: 0.1%; TbPYK inhibitor: 45.2%; Shiga toxin inh: 27.5; Giardia FBPA inh: 1.5%; RE007 growth inh: -8.2%

Results for COc1ccc(-n2c(=O)c(C)nc3cnc(Nc4ccccc4)nc32)cc1 ?
TbPYK inhibitor: -7.5%; Giardia FBPA inh: 0.6%

Results for CCOC(=O)c1cc2nc(Nc3ccc(OC)cc3)sc2s1 ?
CHX counter: 14.0*; LmPK inhibitor: -0.2%; TbPYK inhibitor: -10.1%; Shiga toxin inh: 57.8*; Giardia FBPA inh: -5.2%; RE007 growth inh: -2.4%

How did N/C(=N\OC(=O)COc1ccc(Br)cc1Cl)c1ccccn1 do in these assays?
CHX counter: 50.1*; LmPK inhibitor: -21.1%; TbPYK inhibitor: -13.3%; Shiga toxin inh: 44.8; Giardia FBPA inh: 2.0%; RE007 growth inh: -14.3%

What do the screens show for `CCC(=O)Nc1ccc(C(=O)Nc2cccc(C)n2)cc1`?
CHX counter: 35.0*; LmPK inhibitor: -18.3%; TbPYK inhibitor: -6.2%; Shiga toxin inh: 62.4*; Giardia FBPA inh: -13.3%; RE007 growth inh: -11.5%

How did CO[C@H]1/C=C\C=C(\C)C(=O)NC2=CC(=O)C(NCCN(C)C)=C(C[C@@H](C)C[C@H](OC)[C@H](O)[C@@H](C)/C=C(/C)[C@@H]1OC(N)=O)C2=O do in these assays?
TbPYK inhibitor: 3.6%

Results for O=C(NCC1CCCO1)c1sc2ccccc2c1Cl (configuration not stated) ?
CHX counter: 41.1*; LmPK inhibitor: -9.4%; TbPYK inhibitor: 1.7%; Shiga toxin inh: 72.9*; Giardia FBPA inh: -1.6%; RE007 growth inh: inconclusive

Results for COc1ccccc1N(Cc1ccccc1)S(=O)(=O)c1cccc(C(=O)Nc2ccc(C(C)=O)cc2)c1 ?
CHX counter: 45.9*; LmPK inhibitor: -1.4%; TbPYK inhibitor: -9.0%; Shiga toxin inh: 44.3*; Giardia FBPA inh: 3.8%; RE007 growth inh: 5.5%

How did O=C(CN1C(=O)COc2ccccc2C1=O)c1ccc2c(c1)OCCO2 do in these assays?
CHX counter: 27.6*; LmPK inhibitor: -4.0%; TbPYK inhibitor: 12.3%; Shiga toxin inh: 29.1; RE007 growth inh: -0.8%

How did O=C(Nc1cc2cccc([N+](=O)[O-])c2oc1=O)c1cccs1 do in these assays?
CHX counter: 10.7; LmPK inhibitor: 5.4%; TbPYK inhibitor: -25.2%; Shiga toxin inh: 12.6; Giardia FBPA inh: 6.9%; RE007 growth inh: -12.7%

What do the screens show for `O=C(NCc1ccccc1)C12CC3CC(CC(Cl)(C3)C1)C2`?
CHX counter: -3.0; LmPK inhibitor: 7.0%; TbPYK inhibitor: -3.2%; Shiga toxin inh: 2.3; Giardia FBPA inh: -2.5%; RE007 growth inh: 39.9%

Results for CCOC(=O)c1ccc2nc(NC(=O)c3cccs3)sc2c1 ?
CHX counter: 39.3*; LmPK inhibitor: inconclusive; TbPYK inhibitor: -3.3%; Shiga toxin inh: 43.8*; Giardia FBPA inh: -2.2%; RE007 growth inh: -10.0%

Results for O=C(NCc1nc2ccccc2[nH]1)c1cccs1 ?
CHX counter: 23.1*; LmPK inhibitor: 2.6%; TbPYK inhibitor: -0.4%; Shiga toxin inh: 14.0; Giardia FBPA inh: -4.0%; RE007 growth inh: -5.9%

How did Cc1nn(-c2ccc(Cl)cc2)c(Cl)c1/C=N/NC(=O)c1ccc(NS(=O)(=O)c2cccs2)cc1 do in these assays?
TbPYK inhibitor: -21.0%; RE007 growth inh: -3.1%

Results for C=CCNC(=O)Cc1ccc(S(=O)(=O)N2CCOCC2)s1 ?
TbPYK inhibitor: 0.0%; RE007 growth inh: 0.6%

Results for C=C(C)C1CCC(C)C(OC(C)=O)C1 (configuration not stated) ?
CHX counter: -7.2; Shiga toxin inh: -1.9; Giardia FBPA inh: 6.2%

How did Fc1ccccc1Nc1nc2ccccc2n2nnnc12 do in these assays?
CHX counter: 40.5*; LmPK inhibitor: 5.0%; TbPYK inhibitor: -2.8%; Shiga toxin inh: 52.5; Giardia FBPA inh: -7.0%; RE007 growth inh: -12.2%

How did CCOC(=O)c1c(S(=O)(=O)N2CCC(C(=O)NCc3ccccc3Cl)CC2)c(C)n(C)c1C do in these assays?
TbPYK inhibitor: 5.9%

What do the screens show for `CCOC(=O)c1sc(Nc2ccc(Br)cc2)nc1C`?
CHX counter: 29.6*; LmPK inhibitor: 2.5%; TbPYK inhibitor: 1.5%; Shiga toxin inh: 89.2*; Giardia FBPA inh: inconclusive; RE007 growth inh: inconclusive

How did CC(=O)c1cccc(NC(=S)NC(=O)c2ccccc2)c1 do in these assays?
CHX counter: 45.5*; LmPK inhibitor: 1.6%; TbPYK inhibitor: 1.5%; Shiga toxin inh: 103.0*; Giardia FBPA inh: inconclusive; RE007 growth inh: 25.3%
